From PubChem
A selection: hits, their analogues and other compounds. The true share with any hit is near 6.5%.
Spn PMK inh: inhibitors of Streptococcus pneumoniae phosphomevalonate kinase; hit rate 0.49% among 65,000; inhibition, % at 10 µM; purified PMK, PK/LDH-coupled NADH absorbance 340 nm;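 active = top-ranked compounds by inhibition in the single 10 µM screen, taking a fixed number of the strongest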
NADH enzymes: inhibitors of enzymes used to reach an NAD/NADH endpoint; coupled PK/LDH NADH assays, four targets; IC50, µM (titrated, usually from 10 µM); hit rate 0.02% among 65,000; AID 774;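 active = single-dose screening hits from any of four coupled enzyme assays that gave an IC50 when retested across doses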;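 also: the DPM-DC format reads NADH fluorescence rather than 340 nm absorbance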
Autofluor 339: intrinsic fluorescence of library compounds, ex339/em460 – biochemical, MLSMR library, data from DPM-DC assay, artefact control, profiling panel; fluorescence fold increase at 10 µM; compound autofluorescence, ex339/em460 nm, NADH buffer; active compounds read high; 1 = no-compound wells, NADH background; AID 709; hit rate 5.5% among 65,000;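 active = at 10 µM, mean starting fluorescence two-fold or more over control wells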;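 also: signal is the first read of a kinetic run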
MK inhibit: S. pneumoniae mevalonate kinase inhibition; purified MK, PK/LDH-coupled NADH absorbance 340 nm; inhibition, % at 10 µM; hit rate 0.48% among 65,000;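 active = ranked among the strongest by inhibition in the single 10 µM screen, a fixed top-ranked set picked for dose follow-up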
Abs 340nm: absorbance at 340 nm. compound absorbance at 340 nm, fold over control. fold change at 10 µM. 65,000 tested, under 10 active. AID 708;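 active = at 10 µM dose, initial 340 nm absorbance at least 2 fold that of control wells; inactive = change under 2 fold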;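 also: initial absorbance extrapolated from kinetic A340 decline of NADH oxidation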
DPM-DC inhibit: blocks S. pneumoniae diphosphomevalonate decarboxylase; purified DPM-DC, PK/LDH coupled NADH fluorescence; calls only at 10 µM; hit rate 0.49% among 65,000;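 active = the 320 compounds with the highest percent inhibition in the single-dose primary screen, excluding strongly autofluorescent ones, cut at about 32% in these data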;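 also: kinetic rate of NADH fluorescence loss reporting ADP formed by the decarboxylase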
Large screens that a line does not name were inactive.

COC(=O)C1(C)Nc2ccccc2C(=O)N1c1ccccc1C (stereo unspecified)	Autofluor 339 2.1 (not shown: DPM-DC inhibit)
CCC(=O)Nc1c(OC(=O)CC)ccc2c(C)cc(=O)oc12	Autofluor 339 2.1 (not shown: DPM-DC inhibit)
Cc1cc(C(=O)CSc2nnnn2-c2ccccc2)c(C)n1CC1CCCO1 (stereo unspecified)	none
COc1ccc(-c2csc(N(CC3CCCO3)C(=O)c3ccco3)n2)cc1 (stereo unspecified)	Autofluor 339 2.7
CC1CCN(C(=O)CSc2nnc(CN3CCOCC3)n2-c2ccccc2)CC1	none
CCOc1ccccc1CNC(=O)C1CCN(C(=O)c2sccc2-n2cccc2)CC1	none
CC(=O)NC(C)C(=O)OCC(=O)Nc1ccc(Br)cc1 (stereo unspecified)	none
COC(=O)c1ccc(OC(=O)C2CC(=O)N(c3ccc(C)cc3C)C2)cc1 (stereo unspecified)	none
CCc1nc(N2CCOCC2)c(C#N)c2c1COC(C)(C)C2	Autofluor 339 3.7 (not shown: DPM-DC inhibit)
CCc1ccc(CN(C)CCc2ccccn2)cc1	MK inhibit 52
Cc1cc(N2CCOCC2)nc2ccc(NC(=O)C3CCC(C)CC3)cc12 (stereo unspecified)	Autofluor 339 2.3 (not shown: DPM-DC inhibit)
COc1ccc(N(CC(=O)Nc2ccc3c(c2)OCO3)S(=O)(=O)c2ccccc2)c(OC)c1	none
O=C(NC1CCCC1)c1ccc(CS(=O)(=O)c2ccc(Br)cc2)o1	none
Cc1nn2cc(-c3ccc(-c4ccccc4)cc3)nc2s1	Autofluor 339 2.2
CCCn1c(SCC(=O)Nc2ccccc2N2CCCCC2)nc2c1c(=O)n(C)c(=O)n2C	none
Cc1cccn2c(=O)c3cc(C(=O)NCc4ccco4)c(=N)n(CCOCCO)c3nc12	Autofluor 339 5 (not shown: DPM-DC inhibit)
Cc1csc2ncc(C(=O)NC(C)c3ccccc3)c(=O)n12 (stereo unspecified)	Autofluor 339 2.1 (not shown: DPM-DC inhibit)
CCC(=O)Nc1c(C)cc(C)cc1Cl	none
COc1ccc2nc3oc(C(=O)NC4CCN(Cc5ccccc5)CC4)cc3cc2c1	Autofluor 339 3.4 (not shown: DPM-DC inhibit)
Cc1cc(C)n2nc(SCc3cc(=O)n4ccccc4n3)nc2n1	none
Cn1c2ccccc2c2cnn(CC(=O)N3CCN(c4ncccn4)CC3)c(=O)c21	Spn PMK inh 25.0
CCN1CCN(c2cc(C)c3cc(NC(=O)c4ccncc4)ccc3n2)CC1	none
CC1(C)OC(=O)C(=CNn2cnc3ccccc3c2=O)C(=O)O1	none
CC(=O)c1c(C)nc2nonc2c1N	Autofluor 339 2
Cc1cc(=O)oc2cc(NC(=O)CCCC(=O)O)ccc12	Autofluor 339 5 (not shown: DPM-DC inhibit)
COc1ccc2nc(SCC(=O)N3CCCCCC3)c(C#N)cc2c1	none
CCn1c(=O)c(C(=O)Nc2nc3ccccc3[nH]2)c(O)c2ccccc21	Autofluor 339 2.4
O=C(CSc1ccc2nnc(-c3ccc(F)cc3)n2n1)N1CCCCC1	none
CCOC(=O)c1cc2c(=O)n3cccc(C)c3nc2n(C)c1=N	none
CCCCC(=O)Nc1cc(N(C)C)nc2ccccc12	Autofluor 339 3.82 (not shown: DPM-DC inhibit)
Cc1ccc(OCCSc2nnc(-c3ccncc3)n2C)cc1	none
OCC#CCSc1nnc(-c2ccncc2)o1	none
Cc1c(-n2cc(C(=O)O)c(=O)c3cc(F)c(N4CCCC4)c(F)c32)c(=O)n(-c2ccccc2)n1C	none
CCOC(=O)N1CCN(C(=O)c2ccc(N3C(=O)c4ccccc4C3=O)cc2)CC1	none
CCN1CCCC1CN(Cc1cc2cc(C)cc(C)c2[nH]c1=O)C(=O)Nc1ccccc1OC (stereo unspecified)	none
CCn1c(=O)c2cc(C(=O)NCCN3CCOCC3)sc2c2ccccc21	Autofluor 339 2.1 (not shown: DPM-DC inhibit)
c1ccc2nc(-c3nc4ccccc4[nH]3)ccc2c1	Autofluor 339 2.3 (not shown: DPM-DC inhibit)
CC(NC(=O)NCc1cccnc1)(C(F)(F)F)C(F)(F)F	none
COc1ccc(-c2cc3nc4n(c(=O)c3s2)CCC4)cc1	Autofluor 339 3 (not shown: DPM-DC inhibit)
COc1ccc(NC(C)=O)cc1NC(=O)CSc1nnc(-c2ccc(F)cc2)n1N	none
Cc1cc(=O)oc2cc(OC(C)C(=O)O)c(Cl)cc12 (stereo unspecified)	Autofluor 339 3.2, DPM-DC inhibit active
Cn1cnnc1SCC(=O)n1c2ccccc2c2ccccc21	Spn PMK inh 42, MK inhibit 67
